About 83,000 compounds went through this panel and 20% of them were active in at least one assay; those are over-represented in the sample as a whole.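 Values shown are percent growth following 48 h exposure of cells in 96-well plates to a single concentration of compound; below 10 was considered active.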 Activity calls are given as the source filed them.
What was measured:
Assay in all cases: NCI-60 one-dose screen, 48 h (100 = growth as untreated, 0 = no growth, -100 = all killed)
Details in all cases: 10 µM
K-562 leukemia = tested on: K-562 leukemia
MALME-3M melanoma = tested on: MALME-3M melanoma
MDA-MB-231 breast = tested on: MDA-MB-231 breast
RXF 393 renal = tested on: RXF 393 renal
SF-268 CNS = tested on: SF-268 CNS
SF-295 CNS = tested on: SF-295 CNS
SF-539 CNS = tested on: SF-539 CNS
UACC-257 melanoma = tested on: UACC-257 melanoma
M14 melanoma = tested on: M14 melanoma
HCT-15 colon = tested on: HCT-15 colon

Measured: growth

COc1ccc(/C=C/C(C)=N/OCC(=O)O)cc1
inactive: K-562 leukemia 99.9% | MALME-3M melanoma 96.7% | MDA-MB-231 breast 120% | RXF 393 renal 101% | SF-268 CNS 107% | SF-295 CNS 100% | SF-539 CNS 101% | UACC-257 melanoma 112% | M14 melanoma 100% | HCT-15 colon 102%

Cc1nc2ccc(CN(C)c3ccc(C(=O)N[C@@H](CCC(=O)O)C(=O)O)s3)cc2c(=O)[nH]1
active: SF-539 CNS 6.05%
inactive: K-562 leukemia 30.6% | MALME-3M melanoma 60.7% | MDA-MB-231 breast 89.4% | RXF 393 renal 31.8% | SF-268 CNS 26.4% | SF-295 CNS 22.9% | UACC-257 melanoma 46.7% | M14 melanoma 21.8% | HCT-15 colon 74.5%

CC/C(=C(/c1ccc(OCCN(C)C)cc1)c1ccc(OC(=O)CCCCCCCCC(=O)c2c(C)[nH]c(/C=C3\N=C(c4ccc[nH]4)C=C3OC)c2C)cc1)c1ccccc1
inactive: K-562 leukemia 33.5% | MALME-3M melanoma 68.1% | MDA-MB-231 breast 11.2% | RXF 393 renal 69.1% | SF-268 CNS 71.7% | SF-295 CNS 89% | SF-539 CNS 83.4% | UACC-257 melanoma 90.5% | M14 melanoma 38.6% | HCT-15 colon 58%

CN(C)c1ccc(/C=C/C=N/NC(=O)c2cc(O)c(O)c(O)c2)cc1
inactive: K-562 leukemia 27.1% | MALME-3M melanoma 88.9% | MDA-MB-231 breast 85.4% | RXF 393 renal 99.4% | SF-268 CNS 94.6% | SF-295 CNS 103% | SF-539 CNS 89.8% | UACC-257 melanoma 92.8% | M14 melanoma 96.9% | HCT-15 colon 94.2%

COc1cccc(-c2cc(-c3cccc(NS(C)(=O)=O)c3)nc(N)c2C#N)c1O
active: MALME-3M melanoma -5.49% | SF-295 CNS -1.4% | SF-539 CNS 3.03%
inactive: K-562 leukemia 17.1% | MDA-MB-231 breast 53.7% | RXF 393 renal 29.3% | SF-268 CNS 42.6% | UACC-257 melanoma 79.8% | M14 melanoma 41.3% | HCT-15 colon 26.7%

O=C(CSSCC(=O)c1ccc(Cl)cc1)c1ccc(Cl)cc1
inactive: K-562 leukemia 52.9% | MALME-3M melanoma 39.7% | MDA-MB-231 breast 92.8% | RXF 393 renal 99.7% | SF-268 CNS 61% | SF-295 CNS 35.9% | SF-539 CNS 68.4% | UACC-257 melanoma 59.2% | M14 melanoma 82.2% | HCT-15 colon 87.2%

CCCCCCCCN(CCCCCCCC)CCCCCCCCCN1CCCc2cc(OC)ccc21
inactive: K-562 leukemia 80.4% | MALME-3M melanoma 104% | MDA-MB-231 breast 89.9% | SF-268 CNS 99.9% | SF-295 CNS 88.5% | SF-539 CNS 104% | UACC-257 melanoma 106% | M14 melanoma 93.8% | HCT-15 colon 89.3%

O=C(C[n+]1ccccc1)c1ccc2ccccc2c1
inactive: K-562 leukemia 86.6% | MALME-3M melanoma 92.4% | MDA-MB-231 breast 95.2% | SF-268 CNS 103% | SF-295 CNS 88.2% | SF-539 CNS 97.3% | UACC-257 melanoma 92.6% | M14 melanoma 94% | HCT-15 colon 109%

CCN(CC)CCCC(C)Nc1nc(-c2ccc(OC)cc2)nc2cc(Cl)ccc12 (centres undefined)
active: M14 melanoma -29%
inactive: K-562 leukemia 44.3% | MALME-3M melanoma 79.2% | MDA-MB-231 breast 28.9% | SF-268 CNS 60.1% | SF-295 CNS 89.7% | SF-539 CNS 62% | UACC-257 melanoma 46% | HCT-15 colon 49.9%

COc1cc(/C(=C2/O[C@@H]([C@H]3COC(C)(C)O3)[C@H]3OC(C)(C)O[C@@H]23)c2ccc3ccccc3c2)cc(OC)c1OC
inactive: K-562 leukemia 28.1% | MDA-MB-231 breast 13.6% | SF-295 CNS 46.6% | SF-539 CNS 26.4% | UACC-257 melanoma 45.9% | M14 melanoma 62.8% | HCT-15 colon 59.7%
active: MALME-3M melanoma -25.4% | SF-268 CNS -16.9%

COc1ccc(NC(=O)Cc2nc3nc4sc(C)c(C)c4c(=O)n3[nH]2)cc1
inactive: K-562 leukemia 109% | MALME-3M melanoma 89.2% | MDA-MB-231 breast 108% | SF-268 CNS 109% | SF-295 CNS 91.3% | SF-539 CNS 103% | UACC-257 melanoma 101% | M14 melanoma 103% | HCT-15 colon 99.7%

Cc1occc1-c1nnc(SCC(=O)c2ccc(NC(=O)CC(C)C)cc2)o1
inactive: K-562 leukemia 86.1% | MALME-3M melanoma 89.8% | MDA-MB-231 breast 105% | SF-268 CNS 132% | SF-295 CNS 104% | SF-539 CNS 101% | M14 melanoma 112% | HCT-15 colon 121%

Cc1cc(O)c(C(C)(C)C)cc1Sc1cc(C(C)(C)C)c(O)cc1C
inactive: K-562 leukemia 14.6% | MALME-3M melanoma 73.7% | SF-268 CNS 49.4% | SF-295 CNS 53.4% | SF-539 CNS 77.8% | UACC-257 melanoma 30.9% | HCT-15 colon 44.3%
active: MDA-MB-231 breast -9.88% | M14 melanoma 0.358%

ClCCOCCn1cnc2c(Cl)nc(Cl)nc21
inactive: K-562 leukemia 28.2% | MALME-3M melanoma 112% | MDA-MB-231 breast 58.2% | SF-268 CNS 45.3% | SF-295 CNS 70.2% | SF-539 CNS 96.8% | UACC-257 melanoma 59.9% | M14 melanoma 46.5% | HCT-15 colon 18.4%

Cc1cccc(Cl)c1NC(=O)c1ccc2nc(NC(=O)NC3CCN(C)CC3)sc2c1
active: K-562 leukemia 7.86%
inactive: MALME-3M melanoma 60.8% | MDA-MB-231 breast 96.7% | SF-268 CNS 86% | SF-295 CNS 83.5% | SF-539 CNS 44.3% | UACC-257 melanoma 84.7% | M14 melanoma 104% | HCT-15 colon 101%

COc1cc(C(=C2O[C@@H]([C@H]3COC(C)(C)O3)[C@H]3OC(C)(C)O[C@@H]23)c2cc(OC)c(OC)c(OC)c2)cc(OC)c1OC
inactive: K-562 leukemia 91.8% | MALME-3M melanoma 123% | MDA-MB-231 breast 91.6% | SF-268 CNS 113% | SF-295 CNS 110% | SF-539 CNS 111% | UACC-257 melanoma 105% | M14 melanoma 106% | HCT-15 colon 103%

O=C(CC(c1ccccc1)N1CCOCC1)c1ccccc1 (centres undefined)
inactive: K-562 leukemia 27.9% | MALME-3M melanoma 87.6% | MDA-MB-231 breast 98.6% | SF-268 CNS 91.8% | SF-295 CNS 94.9% | SF-539 CNS 97.5% | UACC-257 melanoma 80.5% | M14 melanoma 95.8% | HCT-15 colon 92.2%

O=C1NC(=O)c2ncccc21
inactive: K-562 leukemia 107% | MALME-3M melanoma 114% | MDA-MB-231 breast 116% | SF-268 CNS 103% | SF-295 CNS 89.7% | SF-539 CNS 101% | UACC-257 melanoma 102% | M14 melanoma 99.9% | HCT-15 colon 101%

COc1ccc2nc3ccccc3c(NCCNCC(C)O)c2c1 (centres undefined)
active: K-562 leukemia 9.22% | MALME-3M melanoma -13.7% | MDA-MB-231 breast -28.2% | SF-268 CNS 8.57% | SF-295 CNS 7.81% | SF-539 CNS 6.66% | UACC-257 melanoma 7.95%
inactive: M14 melanoma 11.3% | HCT-15 colon 23.1%

COc1ccc2nc3cc(Cl)ccc3c(NCCNCC(C)O)c2c1 (centres undefined)
active: K-562 leukemia 2.47%
inactive: MALME-3M melanoma 44.4% | MDA-MB-231 breast 34.3% | SF-268 CNS 36% | SF-295 CNS 35.1% | SF-539 CNS 26.2% | UACC-257 melanoma 30.2% | M14 melanoma 43.3% | HCT-15 colon 19.4%

COc1cc(/C=C2\Oc3cc(OCC(=O)c4ccccc4)ccc3C2=O)cc(OC)c1OC
inactive: K-562 leukemia 105% | MALME-3M melanoma 114% | MDA-MB-231 breast 95.6% | SF-268 CNS 105% | SF-295 CNS 91.5% | SF-539 CNS 121% | UACC-257 melanoma 132% | M14 melanoma 125% | HCT-15 colon 103%

COC(=O)c1ccc(=O)oc1
inactive: K-562 leukemia 86.8% | MALME-3M melanoma 101% | MDA-MB-231 breast 98.1% | SF-268 CNS 104% | SF-295 CNS 102% | SF-539 CNS 95.8% | UACC-257 melanoma 100% | M14 melanoma 101% | HCT-15 colon 97.8%

CCN(CC)CCCC(C)Nc1ccc2ccc(Cl)cc2n1 (centres undefined)
inactive: K-562 leukemia 95.6% | MALME-3M melanoma 115% | MDA-MB-231 breast 90.3% | SF-268 CNS 96.8% | SF-295 CNS 95.3% | SF-539 CNS 101% | M14 melanoma 103% | HCT-15 colon 102%

CCCCCCCCCCCCC1C/C=C\CCCC(=O)O1 (centres undefined)
inactive: K-562 leukemia 101% | MALME-3M melanoma 107% | MDA-MB-231 breast 119% | SF-268 CNS 103% | SF-295 CNS 103% | SF-539 CNS 107% | UACC-257 melanoma 118% | M14 melanoma 100% | HCT-15 colon 97.2%

CN(C)CC(O)c1ccc2cc(Br)c3ccccc3c2c1 (centres undefined)
inactive: K-562 leukemia 24.7% | MALME-3M melanoma 97.1% | MDA-MB-231 breast 16.8% | SF-268 CNS 58.5% | SF-295 CNS 75.6% | SF-539 CNS 65.9% | UACC-257 melanoma 99.2% | M14 melanoma 47.2% | HCT-15 colon 53.7%

O=C(CC(C(=O)c1ccccc1)N1CCOCC1)c1ccccc1 (centres undefined)
inactive: K-562 leukemia 40.5% | MALME-3M melanoma 101% | MDA-MB-231 breast 92.7% | SF-268 CNS 97.6% | SF-295 CNS 92.9% | SF-539 CNS 96.7% | UACC-257 melanoma 93.8% | M14 melanoma 101% | HCT-15 colon 85%

CCN(CCCCCCCCCCN1CC(=O)N(CCCCCCCCCCN(CC)Cc2ccccc2OC)CC1=O)Cc1ccccc1OC
active: K-562 leukemia -58.2% | MALME-3M melanoma -83.6% | MDA-MB-231 breast -66.3% | SF-268 CNS 4.39% | SF-295 CNS -76.7% | SF-539 CNS -93.2% | UACC-257 melanoma -86.9% | M14 melanoma -90.2% | HCT-15 colon -17%

CCN(CC)CCC(CNc1c(C)cnc2cc(Cl)ccc12)c1ccc(Cl)cc1 (centres undefined)
active: K-562 leukemia 7.15% | MALME-3M melanoma -57.9% | SF-539 CNS -52.3% | UACC-257 melanoma -58.3% | M14 melanoma -67.3%
inactive: MDA-MB-231 breast 27.3% | SF-268 CNS 67.5% | SF-295 CNS 51.4% | HCT-15 colon 35%

O=C(Cc1csc2nc(-c3ccc(Cl)cc3)cn12)N/N=C/c1ccccc1O
inactive: K-562 leukemia 41% | MALME-3M melanoma 74.5% | MDA-MB-231 breast 35.5% | SF-268 CNS 37.9% | SF-295 CNS 37.6% | SF-539 CNS 67.3% | UACC-257 melanoma 46.5% | M14 melanoma 47.1% | HCT-15 colon 17.2%

N=c1nc(N)ncn1-c1ccccc1
inactive: K-562 leukemia 93.5% | MALME-3M melanoma 110% | MDA-MB-231 breast 96.1% | SF-268 CNS 108% | SF-295 CNS 97.8% | SF-539 CNS 96.4% | UACC-257 melanoma 97.1% | M14 melanoma 106% | HCT-15 colon 99.1%
